From PubChem BioAssay
DAX1 inh-1 = DAX1 (NR0B1) inhibition, primary screen | HEK293T StAR-luciferase reporter, SF-1/DAX-1 repression relief | inhibition, % at 6.8 µM | hit rate 1.1% among 370,000 | AID 652010;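 active = inhibition above the mean over all tested compounds plus 3 SD, cut at about 3.6% in these data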;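 also: 0% = DAX-1 cells with DMSO and 100% = cells lacking DAX-1 with DMSO; higher inhibition means more luminescence from relief of DAX-1 repression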
hcDAF12 agonist = activates DAF-12 receptor from parasite H. contortus; HEK293 hcDAF-12 lit1-tk-luc reporter, luminescence; 0% DMSO, 100% Δ7-dafachronic acid; activation, % at 6.8 µM; hit rate 1.4% among 370,000;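 active = activation above the mean of all tested compounds plus 3 SD, cut at about 5.5% in these data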;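 also: 100% = response to 3 µM Δ7-dafachronic acid high control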
ssDAF12 agonist = activators of S. stercoralis DAF-12 nuclear receptor. hit rate 1% among 370,000. HEK293 ssDAF-12/GRIP1 lit1-tk-luc reporter, luminescence; % of 3 µM dafachronic acid response. activation, % at 6.8 µM;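 active = activation above the mean over all tested compounds plus 3 SD, cut at about 0.9% in these data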;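 also: 0% = DMSO-only wells and 100% = 3 µM delta7-dafachronic acid wells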
hgDAF-12 ag = agonists of H. glycines DAF-12 nuclear receptor | HEK293 GAL4-hgDAF12 UAS-luciferase reporter, agonist luminescence; normalized to butyrate control | activation, % at 6.8 µM | hit rate 1.8% among 370,000;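 active = activation above a cutoff set at the mean of all screened compounds plus 3 SD, cut at about 10% in these data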;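 also: 0% = DMSO wells and 100% = sodium butyrate wells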
DAX1 inh-2 = NR0B1 (DAX1) inhibition | P51843 | HEK293 Gal4-DAX1 luciferase reporter, luminescence | hit rate 0.99% among 340,000 | AID 504766 | inhibition, % at 6.75 µM;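 active = inhibition above the mean over all tested compounds plus 3 SD, cut at about 4.2% in these data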;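 also: 0% = DAX1-transfected cells with DMSO and 100% = empty-vector control cells with DMSO; inhibition shows as a rise in luminescence from relieved DAX1 repression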
Target sequence (P51843 207-470 limits assumed): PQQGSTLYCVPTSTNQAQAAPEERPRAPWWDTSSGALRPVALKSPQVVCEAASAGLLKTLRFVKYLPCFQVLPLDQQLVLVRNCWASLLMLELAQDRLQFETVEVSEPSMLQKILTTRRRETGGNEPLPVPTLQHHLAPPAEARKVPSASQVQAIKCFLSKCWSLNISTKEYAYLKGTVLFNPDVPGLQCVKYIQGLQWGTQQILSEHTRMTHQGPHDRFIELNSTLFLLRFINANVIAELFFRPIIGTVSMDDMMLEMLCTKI
hgDAF12 conf = confirmation of H. glycines DAF-12 agonists | activation, % at 6.8 µM | HEK293 GAL4-hgDAF12 luciferase reporter, agonist mode; percent of butyrate response | AID 743050 | hit rate 80% among 3,300 | shares compounds with hgDAF-12 ag;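 active = mean activation over triplicate wells above the hit cutoff derived from the earlier primary screen, cut at about 11% in these data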;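 also: 0% = DMSO low control and 100% = 2 mM sodium butyrate high control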
LXR ag 2 = counter-screen for DAF-12 agonists: agonists of human LXR-beta. shares compounds with hgDAF-12 ag. 3,300 tested, under 10 active. HEK293 Gal4-LXR luciferase reporter, 24 h. activation, % at 6.8 µM;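 active = mean activation of the triplicate above a set limit carried over from the primary screen, none filed active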
* = called active by the depositor; x = no result shown. Rows were chosen to be rich in hits. Some 4.1% of all compounds tested hit in one or more screens of this group.

SMILES	DAX1 inh-1	hcDAF12 agonist	ssDAF12 agonist	hgDAF-12 ag	DAX1 inh-2	hgDAF12 conf	LXR ag 2
CC1(C)Cc2c(cnn2-c2ccc(F)cc2)C(NC(=O)C(C)(C)O)C1 (centres undefined)	0	0	-1	2	1	x	x
Cc1nn2cc(-c3ccc(Cl)cc3)nc2s1	3.9*	5	0	14*	2	16*	1
Cc1cccc(NC(=O)n2ccc3ccc(-c4ccc5cc[nH]c5c4)cc32)c1	-1	-2	-2	-4	x	x	x
CCCc1cc(=O)oc2c(C)c(OCC(=O)N3CCC(C(=O)O)(c4ccccc4)CC3)ccc12	0	-1	-1	5	1	x	x
COc1ccc(NC(=O)c2cc3ccc(O)cc3o/c2=N\O)cc1	3	5.7*	1	18*	0	15*	1
O=C(NC1CCCCN(Cc2ccc(Cl)cc2)C1=O)C(c1ccccc1)c1ccccc1 (centres undefined)	-1	-2	-1	1	x	x	x
CCCC[C@H]1C2CC(OC(=O)Nc3ccccc3Cl)C(C2)[C@H]2CCCCN21 (some centres undefined)	0	-2	-1	-5	x	x	x
COc1ccc(C=NNC(=O)c2cc(C)oc2C)cc1O	0	2	-1	13*	0	14*	0
CN1CCC(N(C)C(=O)/C(C#N)=C/c2ccc(OC(F)F)cc2)CC1	0	0	-2	-1	1	x	x
Cc1ccn2cc(-c3cccc(NS(C)(=O)=O)c3)nc2c1	2	0	0	14*	1	11*	0
Cc1ccc(CC(C(=O)O)C(C)C(=O)Nc2ccc(F)cc2)cc1 (centres undefined)	0	5	0	3	0	x	x
O=[N+]([O-])c1ccccc1N/N=C\c1ccccc1Cl	1	0	-1	2	2	x	x
O=C(CCn1cccc1)N1CCc2ccccc21	2	-1	-1	3	0	x	x
C=CCn1c(SCC(=O)c2ccc(-c3ccccc3)cc2)nnc1-c1ccc(OC)cc1	-2	-3	-2	-2	x	x	x
O=C(Nc1cccc(Cl)c1)Nc1nnc([C@@H]2C[C@H](O)[C@@H](CO)O2)s1	2	2	-1	16*	x	10	0
CC[C@@]1(C(=O)OC)N[C@H](CN(C)C(=O)Nc2ccc(OC)cc2)[C@@H]2C(=O)N(Cc3ccccc3)C(=O)[C@@H]21	1	0	0	14*	0	6	0
C/C(=N\NC(=O)c1ccn[nH]1)c1cn(C)nc1C	2	3	1.3*	15*	2	10	0
Cc1cc(NCCCN2CCOCC2)n2nc(C)c(-c3ccccc3)c2n1	0	-1	-1	0	0	x	x
O=C(Nc1ccc(Cl)cc1F)c1ccccc1Br	4.4*	5	-1	15*	1	14*	1
C=CCN1C=CC(=C/C=C(/C#N)C(=O)OCC)C=C1	3	5.6*	1	16*	3	16*	1
Cn1c(C(=O)N[C@@H](Cc2ccccc2)C(=O)O)cc2cc(Cl)ccc21	1	5	0	-1	3	x	x
Cc1cccc(CSc2cn(CC(=O)N3CCOCC3)c3ccccc23)c1	1	4	0	14*	5.2*	13*	0
CC1Cc2ccccc2N1C(=O)COC(=O)c1n[nH]c(=O)c2ccccc12 (centres undefined)	4	-1	-1	-3	-1	x	x
CCOC(=O)Nc1ccc2c(c1)C(=NNC(N)=S)c1ccccc1-2	-5	-3	-2	-5	-3	x	x
CCCNC(=O)c1noc2c1CCc1cc(OC)ccc1-2	3.8*	2	-1	16*	3	13*	1
SMILES	DAX1 inh-1	hcDAF12 agonist	ssDAF12 agonist	hgDAF-12 ag	DAX1 inh-2	hgDAF12 conf	LXR ag 2
COc1ccc(NC(=O)NCc2ccc3c(c2)OCO3)cc1	0	-3	-1	2	-1	x	x
O=C(N/N=C/c1ccccn1)c1cc(-c2cccc3ccccc23)n[nH]1	1	-1	-1	14*	6.6*	-1	0
CCCN(CC1CCCO1)C(=O)CCc1nnc(-c2cc(C)on2)o1 (centres undefined)	1	-1	0	2	2	x	x
Cc1ccc(Nc2nc(-c3ccccc3)c(CC(=O)O)s2)cc1	2	2	0	14*	0	13*	0
Cc1ccccc1-c1nc2cc(N)ccc2o1	3	4	-1	15*	2	13*	1
c1cc(-c2cc3cc(N4CCOCC4)ccc3o2)cs1	3	5	0	15*	4.8*	14*	1
CC(C)(C)c1ccc(-c2nnc(SCC(=O)c3ccc4ccccc4c3)n2-c2ccc(Cl)cc2)cc1	0	2	-1	-3	x	x	x
CCOC(=O)c1sc(NC(=O)c2ccccc2)cc1C	1	3	0	17*	1	13*	1
C=CCN1C(=O)c2ccc(C(=O)N(C)CC(=O)Nc3c(C)cccc3C)cc2C1=O	-2	-2	-1	1	1	x	x
CCCCS/C(N)=N/N=C/c1ccccc1O	2	3	0	8	1	x	x
CCOC(=O)C1CCCN(Cc2c(F)cccc2Cl)C1 (centres undefined)	1	1	0	1	1	x	x
COCCn1c(C(C)C)nc2oc3ccccc3c(=O)c2c1=O	0	-2	-2	-1	0	x	x
NNC(=O)CCc1nc2ccccc2[nH]1	0	0	-1	-1	x	x	x
C/C(=N\NC(=O)c1nn(C)c(C)c1Br)c1ccc(NC(=O)c2ccc(C)s2)cc1	4	3	0	17*	2	7	0
Cc1cc(N2CCCN(C)CC2)n2nc(C)nc2n1	0	-1	-1	3	x	x	x
Cc1ccc(NC(=O)c2[nH]cnc2C(=O)NN)cc1	1	0	-1	13*	1	2	0
Cc1ncc(CO)c(CNc2ccc(-c3nc4ccccc4[nH]3)cc2)c1O	2	1	-1	16*	1	13*	1
Cc1cc(C)n2nc(C(=O)Nc3ccc4c(c3)OCO4)cc2n1	4.2*	4	0	15*	2	15*	1
CCn1nccc1C(=O)Nc1ccc(Cl)cn1	0	1	-1	2	0	x	x
COc1ccccc1CCn1cnc(-c2ccccc2F)c1CC(C)C	-3	-4	-2	-5	x	x	x
C[C@H](CO)N1C[C@H](C)[C@@H](CN(C)C(=O)c2ccc(N3CCN(C)CC3)cc2)OCc2cn(nn2)CCCC1=O	0	1	-1	2	x	x	x
O=C(Nc1ccccc1C(=O)N/N=C/c1ccncc1)c1ccccc1	0	3	0	14*	-2	12*	0
Cc1cc(O)ccc1Nc1cc(-c2cccc(N(C)C)c2)ncn1	4.2*	5.8*	1	14*	x	18*	1
O=C(/C=C/c1ccccc1)Nc1ccc(Cl)cn1	1	1	-1	14*	-2	20*	1
Cc1cc(NS(=O)(=O)c2ccc(NC(=O)CSc3nc4sc(C)c(C)c4c(=O)n3Cc3ccco3)cc2)nc(C)n1	1	-2	0	-2	x	x	x
